Mot1-301 SUMO: yeast Mot1-301 growth rescue at high temperature, primary screen, SUMOylation pathway inhibitor project, S. cerevisiae, ATP luminescence, 38.5C; hit rate 1% among 320,000; growth rescue, % at 18.8 µM; S. cerevisiae Mot1-301 growth rescue; percent above DMSO median, 100 means doubled;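 active means every valid replicate shows activation above 250% relative to neutral control wells; inactive means the rest, any valid replicate at or below 250%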;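 further: OY570 slx delta 5 strain wells were the positive control but not used for scaling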
Calb FLC: C. albicans growth inhibition with fluconazole, primary screen, CaCi-2 strain, Alamar Blue fluorescence; hit rate 0.57% among 300,000; C. albicans CaCi-2 (fluconazole-resistant clinical isolate) + fluconazole, 48 h; growth inhibition, % (test concentration not listed); AID 1979, 2009;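 active means growth inhibition above about 58% in most replicates, limit read from the data, passing the limit was not always enough; inconclusive means exactly half the replicates above a set limit; inactive means most replicates below a set limit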;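 further: all wells also contain fluconazole at 8 µg/ml as a sub-toxic cotreatment; 0% = median of DMSO wells and 100% = median of geldanamycin control wells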
NadD inh: inhibitors of S. aureus NadD, primary screen, biochemical, colorimetric, uHTS | Nicotinate-nucleotide adenylyltransferase NadD (Staphylococcus aureus N315) | purified NadD enzyme, colorimetric absorbance read-out | inhibition, % at 20 µM | hit rate 0.78% among 360,000; in the data active means inhibition above about 26%
ATG4B inhibitor: ATG4B protease inhibitors, primary screen, biochemical, fluorescence, uHTS; Cysteine protease ATG4B (Homo sapiens), Q9Y4P1; ATG4B cleavage of LC3-PLA2, NBD-HPC fluorescence, 1 h; inhibition, % at 8.33 µM; hit rate 0.51% among 340,000; AID 504462, 2011; in the data active means inhibition above about 40%
FAS TE block: FAS thioesterase domain inhibitors, primary screen, biochemical, fluorescence intensity, uHTS; Fatty acid synthase (Homo sapiens), P49327; recombinant FAS-TE, OMFH fluorogenic substrate, fluorescence endpoint; inhibition, % at 15 µM; hit rate 0.67% among 360,000; AID 602261, 2012;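 active means compounds whose normalised, plate-corrected inhibition of enzyme fluorescence in the single-dose primary screen is 50% or more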;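 further: 0% = DMSO with enzyme and 100% = substrate without enzyme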
Starred values were filed as active, the others as inactive. Compounds with a hit are over-represented: about 3.1% of the library has one in this group of screens.

Screening CCN(CC)Cc1cc(O)c(CN(CC)CC)cc1O returned Calb FLC 30, NadD inh 31*, ATG4B inhibitor -6 and FAS TE block -9.
`O=C(COc1ccccc1Cl)NCCC1=CCCCC1` gave Mot1-301 SUMO -10, Calb FLC -2, NadD inh -7, ATG4B inhibitor 12 and FAS TE block 7.
Screening CC[C@@]12C(=O)N(c3cccc(Br)c3)C(=O)N1[C@H](c1ccc(Br)cc1)[C@@H]1C(=O)N(C(C)(C)C)C(=O)[C@@H]12 returned Mot1-301 SUMO 9, Calb FLC 9, NadD inh 3, ATG4B inhibitor -14 and FAS TE block 58*.
For CCC[n+]1c2ccccc2cc2ccccc21 the results were Mot1-301 SUMO -6, Calb FLC 94*, NadD inh 8, ATG4B inhibitor 7 and FAS TE block -4.
Screening CC(=S)/C=C1\Sc2ccccc2N1C returned Mot1-301 SUMO 12, Calb FLC 117*, NadD inh 3, ATG4B inhibitor -9 and FAS TE block -12.
Screening O=C(NCCOc1ccccc1Cl)c1cccc2c1C(=O)c1ccc(Cl)cc1S2(=O)=O returned Mot1-301 SUMO 10, NadD inh -1, ATG4B inhibitor -4 and FAS TE block 6.
For Nc1ccc(N2CCN(c3cccc(Cl)c3)CC2)cc1 the results were Mot1-301 SUMO 145, Calb FLC 101*, NadD inh 14, ATG4B inhibitor -3 and FAS TE block -12.
For CC(C)N(C(=O)Cn1c(SCC(=O)NCc2ccc3c(c2)OCO3)nc2ccccc21)C(C)C the results were Mot1-301 SUMO 307*, Calb FLC 2, NadD inh -7, ATG4B inhibitor -7 and FAS TE block -6.
For COc1cccc(C(=O)Nc2ccc(C(F)(F)F)n(C)c2=O)c1 the results were Mot1-301 SUMO 84, Calb FLC inconclusive, NadD inh 1, ATG4B inhibitor 1 and FAS TE block 8.
O=C(NCc1ccccn1)[C@@H]1CCCN1C(=O)[C@@H]1CCCN1C(=O)c1ccc(Cl)cc1 was read as NadD inh -2 and FAS TE block -6.
For CCn1cc([N+](=O)[O-])c(C(=O)N2N=C(c3ccc4ccccc4c3)CC2c2cc(Br)ccc2O)n1 (configuration not stated) the results were Calb FLC 0, NadD inh 40*, ATG4B inhibitor -9 and FAS TE block 22.
Screening Cc1cccc(C(=O)CC(=O)c2cc(Cl)ccc2O)c1 returned Mot1-301 SUMO 213, Calb FLC 98*, NadD inh 10, ATG4B inhibitor 9 and FAS TE block 13.
For COc1ccc(C(=O)Nc2c(-c3cccs3)c(=O)c3ccccc3n2C)cc1 the results were Mot1-301 SUMO 16, Calb FLC -1, NadD inh -6, ATG4B inhibitor -5 and FAS TE block 4.
CCOC(=O)c1c(C)[nH]c(C(=O)N/N=C/c2cc([N+](=O)[O-])ccc2O)c1C was read as Mot1-301 SUMO -9, Calb FLC 2, NadD inh 33*, ATG4B inhibitor 2 and FAS TE block 15.
CC(CC(=O)Nc1nnc(CC(C)(C)C)s1)c1ccccc1 (configuration not stated) was read as Mot1-301 SUMO -11, Calb FLC -2, NadD inh -3, ATG4B inhibitor -2 and FAS TE block 2.
CC1=NN(C(N)=S)C(=O)C1N=Nc1cccc(Cl)c1C (configuration not stated) was read as Mot1-301 SUMO -1, Calb FLC 12, NadD inh 3, ATG4B inhibitor 19 and FAS TE block 0.
Cc1cccc(N2CC(C(=O)Nc3nnc(SCc4cccnc4)s3)CC2=O)c1 (configuration not stated) was read as Mot1-301 SUMO -1, Calb FLC -2, NadD inh 15, ATG4B inhibitor -7 and FAS TE block -1.
`CCN(CCCNc1cc2c(c(N)c1S(=O)(=O)O)C(=O)c1ccccc1C2=O)c1ccccc1` gave NadD inh 52* and FAS TE block 15.

Bioassay records (PubChem BioAssay)
